Measured values from the supplement of paper PMC13380429.

What was measured:
[1] = system: Vero E6 infected with SARS-CoV-2; assay: morphology score (similarity to uninfected cells); higher = more like uninfected cells; conditions: 24 h
[2] = system: Vero E6 infected with SARS-CoV-2; assay: SARS-CoV-2 infection rate relative to infected DMSO; higher = more infection, active = 60 or less; conditions: 24 h

Row | Structure (SMILES) | morphology score [1] | SARS-CoV-2 infection rate [2]
1 | CN(C)N(C)C(=O)[C@@]1(Cc2ccccc2)CCCN(C(=O)[C@@H](Cc2c[nH]c3ccccc23)NC(=O)C(C)(C)N)C1 [anamorelin] (10 µM) | 0.0474 | 98.5% (inactive)
2 | C[C@]12C/C(=C/O)C(=O)C[C@@H]1CC[C@@H]1[C@@H]2CC[C@@]2(C)[C@H]1CC[C@]2(C)O [Oxymetholone] (10 µM) | -0.162 | 120% (inactive)
3 | N[C@H](C(=O)O)c1ccc(O)c(C(=O)O)c1 [3-carboxy-4-hydroxyphenylglycine-(S)] (10 µM) | 0.115 | 95% (inactive)
4 | CN1CCC[C@@H](CC2c3ccccc3Sc3ccccc32)C1 (racemic) [metixene] (0.833333 µM) | 0.383 | 86% (inactive)
5 | COc1nc(C)nc(Cl)c1NC1=NCCN1 [moxonidine] (10 µM) | 0.0753 | 102% (inactive)
6 | CN(C)c1ccc(/C=C2\C(=O)Nc3ccccc32)cc1 (10 µM) | 0.175 | 101% (inactive)
7 | Oc1ncnc2[nH]ncc12 [allopurinol] (10 µM) | -0.0914 | 108% (inactive)
8 | C=CC(=O)Nc1ccc2ncnc(Nc3cccc(Br)c3)c2c1 (0.833333 µM) | 0.0618 | 90% (inactive)
9 | Cc1cc(F)c(Nc2ncnc3cc(OCc4ccccc4)ccc23)cc1O (10 µM) | 0.0561 | 99% (inactive)
10 | N[C@@H]1CCCCN(c2c(F)cc3c(=O)c(C(=O)O)cn(C4CC4)c3c2Cl)C1 [besifloxacin] (10 µM) | 0.165 | 110% (inactive)
11 | C[C@@H]1CCC[C@H](C)N1NC(=O)c1ccc(Cl)c(S(N)(=O)=O)c1 [clopamide] (10 µM) | -0.0797 | 103% (inactive)
12 | CCOc1ccc2nc(SCCN3CCOCC3)[nH]c2c1 [afobazole] (10 µM) | -0.0209 | 111% (inactive)
13 | COc1ccc(CN2CCN(C(c3ccc(F)cc3)c3ccc(F)cc3)CC2)c(OC)c1OC [lomerizine] (10 µM) | 0.0043 | 108% (inactive)
14 | CC[C@H](C)C(=O)O[C@H]1C[C@H](O)C=C2C=C[C@H](C)[C@H](CC[C@@H](O)C[C@@H](O)CC(=O)O)[C@H]21 (10 µM) | 0.0616 | 106% (inactive)
15 | C[C@](O)(COc1ccc(C#N)cc1)C(=O)Nc1ccc(C#N)c(C(F)(F)F)c1 [ostarine] (10 µM) | 0.0725 | 112% (inactive)
16 | O=C(O)C(O)C(O)C(=O)O (stereo unspecified) [tartaric-acid] (10 µM) | -0.0312 | 103% (inactive)
17 | O=C(NCCCCCCNC(=O)ON=C1CCCCC1)ON=C1CCCCC1 (10 µM) | 0.11 | 104% (inactive)
18 | Cc1cccc(-c2n[nH]cc2-c2ccc3ncccc3n2)n1 [repsox] (10 µM) | 0.188 | 97% (inactive)
19 | COc1cccc2c1C(=O)c1c(O)c3c(c(O)c1C2=O)C[C@@](O)(/C(CO)=N/NC(=O)CCCCCN1C(=O)C=CC1=O)C[C@@H]3O[C@H]1C[C@H](N)[C@H](O)[C@H](C)O1 [aldoxorubicin] (0.833333 µM) | -0.0766 | 109% (inactive)
20 | CO[C@@]1(NC(=O)C2SC(=C(C(N)=O)C(=O)O)S2)C(=O)N2C(C(=O)O)=C(CSc3nnnn3C)CS[C@@H]21 (stereo partly specified) [cefotetan] (10 µM) | 0.104 | 98% (inactive)
21 | CS(=O)(=O)c1ccc(-c2cn3ccccc3n2)cc1 [zolimidine] (10 µM) | 0.211 | 85% (inactive)
22 | C[C@H](N)C(=O)N[C@@]1(C(=O)O)C[C@@H](Sc2nnc[nH]2)[C@H]2[C@H](C(=O)O)[C@H]21 (10 µM) | -0.0396 | 114% (inactive)
23 | CN1CCC(OC(c2ccccc2)c2ccccc2)CC1 [diphenylpyraline] (10 µM) | 0.291 | 82.5% (inactive)
24 | O=C(O)Cc1ccc2c(c1)C(=O)c1ccccc1CO2 [isoxepac] (10 µM) | 0.152 | 103% (inactive)
25 | COc1cccc(CN(C(=O)CC(C)(C)C)[C@H]2C[C@@H](C(=O)N3CCNCC3)N(Cc3ccc4c(c3)OCO4)C2)c1 (10 µM) | 0.0543 | 102% (inactive)
26 | c1ccc(COCCCc2c[nH]cn2)cc1 [proxyfan] (10 µM) | -0.149 | 115% (inactive)
27 | CN[C@@H](C)CC1CCCCC1 [propylhexedrine] (10 µM) | -0.0197 | 110% (inactive)
28 | CCN1CCN(c2ccc(Nc3cc(N(C)C(=O)Nc4c(Cl)c(OC)cc(OC)c4Cl)ncn3)cc2)CC1 (0.833333 µM) | -0.0528 | 117% (inactive)
